Several values for one entry are separate records, joined by “and”; a condition that tells them apart may be missing. Equal entries are not always repeated. The panel holds about 83,000 compounds, 20% with a hit somewhere; the sample as a whole holds those more often.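 The test compound was applied at a single concentration to cells in 96-well plates for 48 hours, and percent growth was recorded.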
Experiments:
Test in all cases: NCI-60 one-dose screen, 48 h (100 = growth as untreated, 0 = no growth, -100 = all killed)
Conditions in all cases: 10 µM unless noted; active = growth percent below 10; inactive = the rest
NCI-H23 lung = test system: NCI-H23 lung
NCI-H226 lung = test system: NCI-H226 lung
NCI-H322M lung = test system: NCI-H322M lung
HOP-62 NSCLC = test system: HOP-62 NSCLC
NCI-H460 lung = test system: NCI-H460 lung
HOP-92 NSCLC = test system: HOP-92 NSCLC
NCI-H522 lung = test system: NCI-H522 lung
A549/ATCC NSCLC = test system: A549/ATCC NSCLC
786-0 renal = test system: 786-0 renal
COLO 205 colon = test system: COLO 205 colon
DU-145 prostate = test system: DU-145 prostate
K-562 leukemia = test system: K-562 leukemia
MALME-3M melanoma = test system: MALME-3M melanoma
MDA-MB-231 breast = test system: MDA-MB-231 breast
RXF 393 renal = test system: RXF 393 renal
SF-268 CNS = test system: SF-268 CNS
SF-295 CNS = test system: SF-295 CNS
SF-539 CNS = test system: SF-539 CNS
UACC-257 melanoma = test system: UACC-257 melanoma
M14 melanoma = test system: M14 melanoma

Measured: growth

CCCC1CCCCC12C(=O)NC(=O)NC2=O (stereo unspecified)
inactive: NCI-H23 lung 97.2% and 101% | NCI-H226 lung 91.1% | NCI-H322M lung 105% and 94.3% | HOP-62 NSCLC 107% | NCI-H460 lung 101% and 109% | HOP-92 NSCLC 103% | NCI-H522 lung 95.5% and 89.7% | A549/ATCC NSCLC 104% and 98.2% | 786-0 renal 102% and 96.6% | COLO 205 colon 104% and 110% | DU-145 prostate 104% and 109% | K-562 leukemia 101% | MALME-3M melanoma 86.4% and 112% | MDA-MB-231 breast 89.3% and 120% | RXF 393 renal 104% and 110% | SF-268 CNS 105% and 102% | SF-295 CNS 95.5% and 108% | SF-539 CNS 97.1% and 111% | UACC-257 melanoma 103% and 94.1% | M14 melanoma 96.4% and 96.9%

NC(=O)Oc1cc(OC(N)=O)cc(N(CCCl)CCCl)c1
inactive: NCI-H23 lung 50% | NCI-H226 lung 79.5% | NCI-H322M lung 111% | HOP-62 NSCLC 58.5% | NCI-H460 lung 23.9% | HOP-92 NSCLC 75.9% | NCI-H522 lung 17.9% | A549/ATCC NSCLC 50.6% | 786-0 renal 28.6% | COLO 205 colon 86.8% | DU-145 prostate 34.3% | K-562 leukemia 55.2% | MALME-3M melanoma 80.6% | MDA-MB-231 breast 97.9% | SF-268 CNS 39.7% | SF-539 CNS 23.3% | UACC-257 melanoma 57.2% | M14 melanoma 49.4%

Cc1cc(N)ccc1N
inactive: NCI-H23 lung 105% | NCI-H226 lung 92% | NCI-H322M lung 95% | HOP-62 NSCLC 93.9% | NCI-H460 lung 106% | HOP-92 NSCLC 95.1% | NCI-H522 lung 106% | A549/ATCC NSCLC 98.2% | COLO 205 colon 120% | DU-145 prostate 115% | K-562 leukemia 105% | MALME-3M melanoma 105% | RXF 393 renal 103% | SF-268 CNS 103% | SF-295 CNS 108% | SF-539 CNS 95.8% | UACC-257 melanoma 97.2% | M14 melanoma 104%

O=C/C=C/c1ccco1
inactive: NCI-H23 lung 101% | NCI-H226 lung 107% | NCI-H322M lung 111% | HOP-62 NSCLC 94.7% | NCI-H460 lung 111% | HOP-92 NSCLC 94.3% | NCI-H522 lung 92% | A549/ATCC NSCLC 85.6% | 786-0 renal 100% | COLO 205 colon 115% | DU-145 prostate 108% | K-562 leukemia 88.8% | MALME-3M melanoma 98.8% | MDA-MB-231 breast 99.4% | RXF 393 renal 119% | SF-268 CNS 102% | SF-295 CNS 99.9% | SF-539 CNS 100% | M14 melanoma 102%

O=C(O)c1cc([N+](=O)[O-])cc([N+](=O)[O-])c1
inactive: NCI-H23 lung 107% | NCI-H226 lung 97% | NCI-H322M lung 105% | HOP-62 NSCLC 85.6% | NCI-H460 lung 106% | HOP-92 NSCLC 88.2% | NCI-H522 lung 67.9% | A549/ATCC NSCLC 79.6% | 786-0 renal 97.9% | COLO 205 colon 118% | DU-145 prostate 109% | K-562 leukemia 116% | MALME-3M melanoma 109% | MDA-MB-231 breast 120% | SF-268 CNS 97% | SF-295 CNS 101% | SF-539 CNS 104% | UACC-257 melanoma 61.8% | M14 melanoma 95.9%

O=S(=O)(F)c1cccc(Cl)c1C[P+](c1ccccc1)(c1ccccc1)c1ccccc1
inactive: NCI-H23 lung 108% | NCI-H226 lung 93.4% | NCI-H322M lung 97.9% | HOP-62 NSCLC 93.3% | NCI-H460 lung 106% | HOP-92 NSCLC 91.3% | NCI-H522 lung 88.8% | A549/ATCC NSCLC 93.9% | 786-0 renal 104% | COLO 205 colon 99.9% | DU-145 prostate 109% | K-562 leukemia 77.2% | MALME-3M melanoma 90.4% | MDA-MB-231 breast 98.6% | SF-268 CNS 105% | SF-295 CNS 92.3% | SF-539 CNS 103% | UACC-257 melanoma 89.7% | M14 melanoma 102%

CCC(=O)C(CC(C)[N+](C)(C)C)(c1ccccc1)c1ccccc1 (stereo unspecified)
inactive: NCI-H23 lung 91.7% | NCI-H226 lung 87.8% | NCI-H322M lung 103% | HOP-62 NSCLC 91.6% | NCI-H460 lung 106% | HOP-92 NSCLC 103% | NCI-H522 lung 86.1% | A549/ATCC NSCLC 95.8% | 786-0 renal 92.9% | COLO 205 colon 85.8% | DU-145 prostate 112% | K-562 leukemia 103% | MALME-3M melanoma 106% | RXF 393 renal 104% | SF-268 CNS 103% | SF-295 CNS 95.3% | SF-539 CNS 96.6% | UACC-257 melanoma 94.7% | M14 melanoma 96.2%

CC[C@@H](C)C(=O)O[C@H]1[C@H](O)[C@H]2[C@@H](CN3C[C@@H](C)CC[C@H]3[C@@]2(C)O)[C@@H]2C[C@]34O[C@]5(O)[C@@H](OC(=O)[C@@](C)(O)CC)CC[C@@]3(C)[C@@H]5[C@@H](OC(C)=O)[C@@H](OC(C)=O)[C@H]4[C@@]21O
inactive: NCI-H23 lung 99.1% | NCI-H226 lung 81.2% | NCI-H322M lung 106% | HOP-62 NSCLC 82.8% | NCI-H460 lung 111% | HOP-92 NSCLC 90% | NCI-H522 lung 100% | A549/ATCC NSCLC 70.5% | 786-0 renal 101% | COLO 205 colon 92.1% | DU-145 prostate 107% | K-562 leukemia 83.9% | MALME-3M melanoma 103% | MDA-MB-231 breast 94.2% | RXF 393 renal 94.5% | SF-268 CNS 102% | SF-295 CNS 97.2% | SF-539 CNS 100% | M14 melanoma 95.6%
